The record followed here is PubChem BioAssay AID1851 (National Center for Advancing Translational Sciences (NCATS), 2009).

SMILES strings stand for the structures. Out of some 16,000 compounds screened, about 5,100 (32%) were called active. Not shown: some 25% with an inconclusive outcome. The list shows a part of the results. Values without a mark were called inactive. The call rests on the fitted dose curve; in most records, active means well fitted curve in the direction sought with a large enough effect; inconclusive means small, poorly fitted or top-dose-only effect, or effect the other way; inactive means no such curve, though single readings can be large or run the other way.
On the % scale 0 is the no-effect control and ±100 the full control effect.

This experiment deals with Cytochrome P450 3A4 (Homo sapiens) (UniProt P08684). Briefly: Cytochrome panel assay with activity outcomes. The note with it: recombinant CYP, pro-luciferin dealkylation, luminescence, p450-cyp3a4; series mostly up to 57.1 µM; activity, negative = inhibition: at the top concentration.
Chain of Cytochrome P450 3A4 (Homo sapiens) (P08684 whole entry, looked up): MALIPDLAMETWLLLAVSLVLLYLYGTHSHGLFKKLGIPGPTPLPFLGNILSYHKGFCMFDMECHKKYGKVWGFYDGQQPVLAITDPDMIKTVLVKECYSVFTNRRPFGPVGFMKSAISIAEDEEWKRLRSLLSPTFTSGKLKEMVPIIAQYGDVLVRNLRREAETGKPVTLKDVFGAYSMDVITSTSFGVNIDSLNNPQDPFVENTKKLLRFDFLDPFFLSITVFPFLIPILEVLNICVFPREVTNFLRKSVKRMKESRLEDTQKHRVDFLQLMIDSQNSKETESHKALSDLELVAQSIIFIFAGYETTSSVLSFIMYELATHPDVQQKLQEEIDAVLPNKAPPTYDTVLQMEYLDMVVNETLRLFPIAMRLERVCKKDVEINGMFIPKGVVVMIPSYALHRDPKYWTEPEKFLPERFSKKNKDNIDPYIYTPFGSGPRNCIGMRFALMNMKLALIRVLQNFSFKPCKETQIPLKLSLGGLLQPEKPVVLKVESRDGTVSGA
One may read the AC50 as the midpoint of the concentration-response curve, whichever way the signal moves. In the case of `COc1cc(NC(=O)c2ccccc2Cl)ccc1NC(=O)c1ccco1`, the concentration at half-maximal activity (AC50) was 14.1 µM (active).
Regarding `O=C1CC(N2CCOCC2)C(=O)N1c1cccc(Cl)c1` (stereo not drawn), the “activity, negative = inhibition” value is -3.01%.
For `CCc1ccc(OCCCC(=O)Nc2ccc(N3CCCCC3)cc2)cc1`, the “activity, negative = inhibition” value is -10.4%.
Turning to `COC(=O)c1cc(/C=C/c2ccccc2)on1`, the “activity, negative = inhibition” value is -3.05% [at 2.29 µM].
As to `CCOc1cc(NC(=O)c2ccccc2[N+](=O)[O-])c(OCC)cc1NC(=O)CC(C)C`, the activity, negative = inhibition is 3.38% [at 2.29 µM].
On the same count and under the same terms, next, `CNc1c2c(nn1C)CCCC2`: 2.07%.
Same read-out and setting: next, `NC(=O)[C@H]1CC2(CC(c3cccc(NC(=O)c4ccccc4)c3)=NO2)CN1C(=O)[C@H]1CCC(=O)N1` (stereo partly drawn): 10.5%.
On the same count and under the same terms, as for `CC(C)OC(=O)/C(=C\C=C\c1ccccc1)NC(=O)c1ccccc1`, the figure is 14.2%.
For the compound `Cc1cc(NC(=O)C2CCCC2)n(-c2nc3ccccc3[nH]2)n1`, the AC50 was 11.2 µM (active).
Regarding `CCCCOC(=O)Nc1ccccc1C(=O)OC`, the activity, negative = inhibition is 20.6% [at 11.4 µM].
For `CN(Cc1ccco1)c1nc(-c2cccc(C#N)c2)nc2ccccc12`, the AC50 was 12.6 µM (active).
On the same count and under the same terms, as for `CCOc1ccc2[nH]c(=O)c(CN(CCc3ccccc3)C(=O)N3CCOCC3)cc2c1`, the figure is 7.94 µM (active).
`Cc1ccc(O)c(C(=O)c2cc(C#N)c(=O)n(-c3c(C)n(C)n(-c4ccccc4)c3=O)c2)c1`: the concentration at half-maximal activity (AC50) was 5.62 µM (active).
On to `C/C(=N\NC(=O)c1[nH]c2c([N+](=O)[O-])cc(C)cc2c1-c1ccccc1)c1cccnc1`, for which the AC50 was 1.12 µM (active).
As for `CC1CCCC(C)N1C(=O)C1CC(c2ccc(F)cc2)=NO1` (stereo not drawn), the AC50 was 11.2 µM (active).
Take `c1cncc(-c2cncnc2NCc2cccs2)c1`: the AC50 was 2 µM (active).
In the case of `C[N+](C)([O-])CCC=C1c2ccccc2CCc2ccccc21`, the AC50 was 1.26 µM (active).
Take `CC(=O)c1cnc2cc(C)nn2c1C`: the AC50 result is “inactive”.
Regarding `C[C@@H](N=C(N)N)C(=O)O`, the activity, negative = inhibition is -8.02% [at 11.4 µM].
In the case of `NC[C@H](O)C1CCCCCCC1`, the “activity, negative = inhibition” value was -5.4%.
On the same count and under the same terms, next, `COc1cc(S(C)=O)ccc1-c1nc2ncccc2[nH]1` (stereo not drawn): -7.54% [at 25.6 µM].
Regarding `O=C(O)/C=C\C(=O)Nc1ccc2c(c1)C(=O)c1cc(F)ccc1-2`, the AC50 was 3.16 µM (active).
On the same count and under the same terms, as for `CCN(CCCNC(=O)CC(C(=O)N1CCc2ccccc21)n1ccnc1)c1ccccc1` (stereo not drawn), the figure is 0.794 µM (active).
Regarding `CC(C)OP(=O)(OC(C)C)C(NC(=O)c1ccc(Br)cc1)c1ccccc1` (stereo not drawn), the AC50 was 11.2 µM (active).
With `CCCc1cc(=O)oc2cc(OCc3nn[nH]n3)ccc12`, the activity, negative = inhibition is -17.2% [at 2.29 µM].
Take `Cc1ccc(-c2cc(C(=O)NN=C3CCCC3)c3ccccc3n2)cc1`: the AC50 is 7.94 µM (active).
With `COc1ccc(OC)c(NC(=O)CSCc2cnn(-c3ccccc3)c2-n2cccc2)c1`, the AC50 was 10 µM (active).
With `O=C(NNC(=S)Nc1ccccc1)C1CC1`, the “activity, negative = inhibition” value is -8.39%.
For the compound `CCOc1nc(NCCc2ccc(OC)c(OC)c2)nc(NC(C)(C)CO)n1`, the AC50 was 11.2 µM (active).
In the case of `COc1ccc(/C=N/NC(=O)c2ccn[nH]2)cc1COc1ccc(Cl)cc1`, the activity, negative = inhibition is -16.8% [at 2.29 µM].
On the same count and under the same terms, next, `O=c1oc2c(CN3CCOCC3)c(O)ccc2c2ccccc12`: -4.65% [at 2.29 µM].
The same measure, in the same setting: next, `CO/N=C\[C@@H](NS(=O)(=O)c1ccc(C)cc1)[C@H](C)/C=C\CC(=O)OC`: -67.3% [at 11.4 µM]; `N#Cc1ccc(OC(=O)c2ccc(N=C(N)N)cc2)cc1`: -10.9% [at 11.4 µM]; `c1c[nH]c(CN2CCOCC2)n1`: -23.7% [at 11.4 µM].
Regarding `CS(=O)(=O)N1CCC2(CCN(C(=O)Nc3cccc(F)c3)CC2)CC1`, the “activity, negative = inhibition” value was 0.77%.
The same measure, in the same setting: as for `Cc1cc(-c2n[nH]c(=S)o2)c(C)n1-c1ccccc1`, the figure is -29.5%.
Consider `COc1ncc2nc(-c3cn(C)c4ccccc34)c(=O)n(CCC#N)c2n1`, for which the AC50 is 6.31 µM (active).
Consider `CCCc1nnc(SCC(=O)N2CCCCC2)n1CCCOC`, for which the “activity, negative = inhibition” value is -17.4%.
On to `O=C(Nc1ncc(Cc2cccc(Cl)c2)s1)C1=NCCN1`, for which the “activity, negative = inhibition” value is -16.4%.
Consider `O=C(NNC(=O)c1cc2cc3ccccc3nc2s1)c1cccc(Cl)c1`, for which the “activity, negative = inhibition” value is -20.1%.
Take `CCOc1ccc(NCc2nnc(SCc3ccccc3Cl)n2-c2ccccc2)cc1`: the AC50 was 14.1 µM (active).
Turning to `COc1ccc(-c2cc(C(=O)NCc3cccnc3)no2)cc1OC`, the AC50 was 2.51 µM (active).
As for `CN(C)/C=C/C(=O)c1ccc(F)cc1`, the “activity, negative = inhibition” value was -10.5%.
On to `O=C(O)C[C@H](Cc1ccc2c(c1)OCO2)C(=O)O`, for which the activity, negative = inhibition is -6.76% [at 11.4 µM].
As for `CC(=O)NCCNc1ncnc2ccc(-c3ccccc3C(F)(F)F)cc12`, the AC50 was 6.31 µM (active).
Same read-out and setting: next, `COc1ccc(C(=O)Nn2cnc3ccccc3c2=O)c(OC)c1`: 25.1 µM (active); `O=S(=O)(c1ccc(F)cc1)n1ccc(-c2cnc(-c3ccccc3)s2)n1`: 11.2 µM (active); `CCCNC(=O)OC[C@H]1O[C@@H](CCO/N=C2/[C@H]3O[C@@H]3[C@@H](O)[C@H]3[C@H]2CCn2c(=O)n(-c4ccccc4)c(=O)n23)C=C[C@@H]1Oc1ccc(OC)cc1`: 3.16 µM (active).
For the compound `Cc1ccc(-c2ccc(=O)n(CC(=O)N3CCN(c4cccc(C)c4)C(C)C3)n2)cc1` (stereo not drawn), the AC50 is 14.1 µM (active).
Consider `CN(C)CCSCCO`, for which the “activity, negative = inhibition” value was -12.3% [at 11.4 µM].
Turning to `O=C(NCC(c1cccnc1)N1CCOCC1)Nc1ccccc1` (stereo not drawn), the AC50 is 14.1 µM (active).
With `O=C1NC(c2ccccc2)=NC1(NS(=O)(=O)c1ccccc1)C(F)(F)F` (stereo not drawn), the “activity, negative = inhibition” value was -3.82%.
Regarding `CN1CCN(c2ccc([N+](=O)[O-])cc2NC(=O)c2ccccc2Cl)CC1`, the “activity, negative = inhibition” value is 13%.
